What all share (details): concentration: 10 µM; 24 h
Assay [1] relates to HCC1569. As to the kind of experiment: cell number relative to DMSO (% of DMSO); higher = more cells (less growth inhibition / toxicity). The gist of the method:
(§1)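 Treatment: HCC1569 and TDF cells, 800 per well in 384-well plates with RPMI and 10% FBS, were given compounds at 10 µM for 24 h at 37 °C, in triplicate. Readout: after 3.7% formaldehyde fixation, cells were stained with a rabbit anti-H1.0 antibody, an AlexaFluor 647 secondary and DAPI. Reported values are H1.0 nuclear intensity or cell number as percent of the plate control, taken as the median of replicates, with positional smoothing for HCC1569.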

For assay [2], the system named is TDF. The assay is described as above. The gist of the method: as §1
Assay [3] concerns TDF. Description: H1.0 immunofluorescence intensity relative to DMSO (% of DMSO); higher = stronger H1.0 induction, active = 120 or more. A digest of the protocol: as §1
The subject of assay [4] is HCC1569. As to the kind of experiment: H1.0 immunofluorescence intensity relative to DMSO (% of DMSO); higher = stronger H1.0 induction, active = 140 or more. The gist of the method: as §1

± gives the standard deviation of the averaged measurements.

Among the data in the supplement of paper PMC7156485 are cell number and H1.0 immunofluorescence intensity values, retold here.
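For H1.0 immunofluorescence intensity relative to DMSO in this document: TDF is a line of transformed human dermal fibroblasts of mesenchymal origin.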
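For cell number relative to DMSO in this document: TDF denotes transformed human dermal fibroblasts of mesenchymal origin.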

As to `CN1CCC(c2c[nH]c3ccc(O)cc23)CC1.O=C(O)C=CC(=O)O`, the cell number in the assay on HCC1569 [1] and with TDF [2] was 101 throughout. The H1.0 immunofluorescence intensity with TDF [3] was 93.8 (inactive); with HCC1569 [4] it was 82.3 (inactive).

As to `O=C1C=CC(=O)C=C1` [p-Benzoquinone], the cell number in the assay with HCC1569 [1] turned out to be 100; in the assay with TDF [2] it was 99.8. Further, the H1.0 immunofluorescence intensity in the assay with TDF [3] is 93.1 (inactive); in the assay with HCC1569 [4] it was 93.3 (inactive).

As for `CCCC(=O)OCC[N+](C)(C)C` [Butyrylcholine], the cell number in the assay with HCC1569 [1] was found to be 101; with TDF [2], 104. Moreover, the H1.0 immunofluorescence intensity was 92.9 (inactive) in the assay on TDF [3] and 111 (inactive) with HCC1569 [4].

Consider `Cl.NCCc1c[nH]c2ccccc12` [Tryptamine hydrochloride], for which the cell number with HCC1569 [1] was found to be 99.1; in the assay on TDF [2], 98.5. For the same compound, the values for the H1.0 immunofluorescence intensity in the assay on TDF [3] and with HCC1569 [4] were 95.5 (inactive) and 97.2 (inactive), respectively.

Regarding `CC(C)c1cccc(C(C)C)c1O` [Propofol], the cell number was 99.2 ± 2.9 in the assay with HCC1569 [1] and 93.1 ± 16 in the assay on TDF [2]. Also, the H1.0 immunofluorescence intensity in the assay on TDF [3] is 93.7 (inactive); in the assay with HCC1569 [4] it was 95.8 (inactive).

Take `COC1CC(CC2CCC(C)C(C(C)C(=O)[O-])O2)OC2(OC(C)(C3CCC(C)(C4OC(C5OC(O)(CO)C(C)CC5C)CC4C)O3)CC2C)C1C.[Na+]` (configuration not stated) [Nigericin]: the cell number is 53.3 in the assay on HCC1569 [1] and 68.8 with TDF [2]. The H1.0 immunofluorescence intensity in the assay on TDF [3] was 122 (active); with HCC1569 [4], 183 (active).

Turning to `Cl.Oc1ccc2c3c1OC1c4[nH]c5ccccc5c4CC4(O)C(C2)N(CC2CC2)CCC314` (configuration not stated) [Naltrindole hydrochloride], the cell number with HCC1569 [1] is 101; in the assay with TDF [2], 99.3. For the same compound, the H1.0 immunofluorescence intensity in the assay with TDF [3] is 96.4 (inactive); with HCC1569 [4] it was 114 (inactive).

With `CC1OC(OC2CC(O)C3(CO)C4C(O)CC5(C)C(C6COC(=O)C6)CCC5(O)C4CCC3(O)C2)C(O)C(O)C1O` (configuration not stated) [Dihydroouabain], the results for the cell number in the assay on HCC1569 [1] and in the assay with TDF [2] were 61.7 and 43.7, respectively. Further, the H1.0 immunofluorescence intensity in the assay on TDF [3] was 104 (inactive); with HCC1569 [4] it was 82.2 (inactive).

For `CC(CCc1ccccc1)NC(C)C(O)c1ccc(O)cc1.Cl` (configuration not stated) [Nylidrin hydrochloride], the cell number in the assay with HCC1569 [1] turned out to be 102; with TDF [2] it was 109. Also, the H1.0 immunofluorescence intensity was 92.4 (inactive) in the assay with TDF [3] and 96.5 (inactive) in the assay with HCC1569 [4].

As to `CN1[C@@H]2CC[C@H]1C[C@@H](OC(=O)[C@H](CO)c1ccccc1)C2` [L-Hyoscyamine], the cell number in the assay on HCC1569 [1] was determined as 100; with TDF [2], 117. For the same compound, the H1.0 immunofluorescence intensity in the assay on TDF [3] is 95 (inactive); in the assay with HCC1569 [4] it was 96.2 (inactive).

Turning to `CNC(=O)Oc1ccc2c(c1)C1(C)CCN(C)C1N2C` (configuration not stated) [Physostigmine], the cell number in the assay with HCC1569 [1] and in the assay with TDF [2] was 104 each time. The H1.0 immunofluorescence intensity is 102 (inactive) in the assay on TDF [3] and 94.1 (inactive) in the assay on HCC1569 [4].

`CCCN(CCC)C1CCc2cccc(O)c2C1` (racemic): the results for the cell number in the assay on HCC1569 [1] and in the assay with TDF [2] were 101 and 88.4, respectively. The H1.0 immunofluorescence intensity in the assay with TDF [3] is 98 (inactive); with HCC1569 [4], 86.9 (inactive).

Turning to `CNCCc1c[nH]c2ccc(O)cc12.O=C(O)C(=O)O` [N-omega-Methyl-5-hydroxytryptamine oxalate salt], the cell number with HCC1569 [1] came out at 101; in the assay on TDF [2] it was 103. For the same compound, the H1.0 immunofluorescence intensity with TDF [3] was 91 (inactive); in the assay on HCC1569 [4], 96.1 (inactive).

As for `CC(C)=CCCC1=CC(=O)c2c(O)ccc(O)c2C1=O` [Deoxyshikonin], the cell number with HCC1569 [1] stood at 32; in the assay on TDF [2], 34.6. Besides, the H1.0 immunofluorescence intensity in the assay with TDF [3] is 119 (inactive); with HCC1569 [4] it was 171 (active).

On to `CC(C)(O)C1C2OC(=O)C1C1(O)CC3OC34C(=O)OC2C14C` (configuration not stated) [Picrotonin], for which the cell number came to 99.4 in the assay with HCC1569 [1] and 100 in the assay with TDF [2]. Besides, the results for the H1.0 immunofluorescence intensity with TDF [3] and with HCC1569 [4] were 97.2 (inactive) and 82.5 (inactive), respectively.

Take `CCCCCC=CCC=CCC=CCC=CCCCCCC(=O)NCCO` [Anandamide (22:4,n-6)]: the cell number with HCC1569 [1] amounted to 102; with TDF [2], 104. Besides, the H1.0 immunofluorescence intensity in the assay on TDF [3] was 102 (inactive); in the assay on HCC1569 [4], 98.3 (inactive).

Consider `COc1cc2c(cc1O)CCNC2C` (configuration not stated) [Salsoline], for which the cell number with HCC1569 [1] came out at 100; with TDF [2] it was 104. Also, the figures for the H1.0 immunofluorescence intensity in the assay with TDF [3] and in the assay on HCC1569 [4] were 91 (inactive) and 95.5 (inactive), respectively.

On to `CC(=O)NC1CN2CCC(O)C2C(O)C1O` (configuration not stated) [6-Acetamido-6-deoxy-castanospermine], for which the cell number in the assay with HCC1569 [1] and in the assay on TDF [2] was 103 throughout. For the same compound, the H1.0 immunofluorescence intensity in the assay on TDF [3] is 97.2 (inactive); in the assay on HCC1569 [4] it was 87.4 (inactive).

With `C[N+]1(C)C2CC(OC(=O)C(CO)c3ccccc3)CC1C1OC12.[Br-]` (single isomer, unassigned; (-)) [(-)-Scopolamine methyl bromide], the cell number in the assay with HCC1569 [1] turned out to be 104; in the assay with TDF [2], 98.8. Moreover, the H1.0 immunofluorescence intensity was 95.7 (inactive) with TDF [3] and 101 (inactive) in the assay with HCC1569 [4].

In the case of `CCCCCCCCCCCCCCCCOCC(COP(=O)([O-])OCC[N+](C)(C)C)OC(C)=O` (stereo not drawn) [Enantio-PAF C16], the results for the cell number with HCC1569 [1] and in the assay on TDF [2] were 100 and 106, respectively. The H1.0 immunofluorescence intensity is 93.7 (inactive) with TDF [3] and 94 (inactive) with HCC1569 [4].

Take `CC(=O)C1=C(O)C2C3c4c[nH]c5cccc(c45)CC3C(C)(C)N2C1=O` (configuration not stated) [Cyclopiazonic acid]: the figures for the cell number in the assay on HCC1569 [1] and with TDF [2] were 95.5 and 90.8, respectively. Besides, the H1.0 immunofluorescence intensity was 100 (inactive) in the assay on TDF [3] and 101 (inactive) in the assay with HCC1569 [4].

As for `CC12CCC3C(CCC4(O)CC(O)CCC34C=O)C1(O)CCC2C1=CC(=O)OC1` (configuration not stated) [Strophantidin], the cell number with HCC1569 [1] worked out at 67; with TDF [2], 56.2. Moreover, the H1.0 immunofluorescence intensity with TDF [3] was 123 (active); in the assay with HCC1569 [4] it was 115 (inactive).

For the compound `Cl.O=c1[nH]oc2c1CCNC2` [THIP hydrochloride], the cell number in the assay with HCC1569 [1] amounted to 100; in the assay on TDF [2] it was 112. The results for the H1.0 immunofluorescence intensity in the assay on TDF [3] and with HCC1569 [4] were 94 (inactive) and 86.1 (inactive), respectively.
